# Data reported in the supplement of paper PMC7411054.
# Structures can show the parent of a compound that is named as a salt.
# What was measured:
# Conditions in all cases: treatment time: 24 h
# [1] = tested on: A549-GM130-SQSTM1; experiment: lowest phenotypically active concentration; higher = less potent
# In short: (§1)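 Phenotypic activity depended on meeting both a deviation and a reproducibility criterion. The fifteen gene-edited A549, HepG2 and WPMY1 reporter lines were treated at 0.3, 1, 3 or 9 µM for 24 h, four wells each, then imaged live with features normalised to solvent control wells. Deviation required ≥3 of 4 wells past the 95th percentile of control Euclidean distances, and reproducibility a median replicate Pearson correlation above the 95th percentile of non-replicates.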
# [2] = tested on: A549-ACTB-RAB5A; experiment: phenotypically active (imaging signature differs from DMSO and reproducible) at any of 0.3-9 uM (binary (1 = active, 0 = inactive)); higher = active
# In short: as §1
# [3] = tested on: A549-CANX-COX4; experiment: as above
# In short: as §1
# [4] = tested on: A549-GM130-SQSTM1; experiment: as above
# In short: as §1
# [5] = tested on: A549-TP53BP1-CLTA; experiment: as above
# In short: as §1
# [6] = tested on: A549-TUBA1B-RELA; experiment: as above
# In short: as §1
# [7] = tested on: HepG2-ACTB-RAB5A; experiment: as above
# In short: as §1
# [8] = tested on: HepG2-CANX-COX4; experiment: as above
# In short: as §1
# [9] = tested on: HepG2-GM130-SQSTM1; experiment: as above
# In short: as §1
# [10] = tested on: HepG2-TP53BP1-CLTA; experiment: as above
# In short: as §1
# [11] = tested on: HepG2-TUBA1B-RELA; experiment: as above
# In short: as §1
# [12] = tested on: WPMY1-ACTB-RAB5A; experiment: as above
# In short: as §1
# [13] = tested on: WPMY1-CANX-COX4; experiment: as above
# In short: as §1
# [14] = tested on: WPMY1-GM130-SQSTM1; experiment: as above
# In short: as §1
# [15] = tested on: WPMY1-TP53BP1-CLTA; experiment: as above
# In short: as §1
# [16] = tested on: WPMY1-TUBA1B-RELA; experiment: as above
# In short: as §1
# [17] = tested on: HepG2-ACTB-RAB5A; experiment: lowest phenotypically active concentration; higher = less potent
# In short: as §1
# [18] = tested on: HepG2-GM130-SQSTM1; experiment: as above
# In short: as §1
# [19] = tested on: WPMY1-GM130-SQSTM1; experiment: as above
# In short: as §1
# [20] = tested on: WPMY1-TP53BP1-CLTA; experiment: as above
# In short: as §1
Structure (SMILES),lowest phenotypically active concentration [1] [µM],phenotypically active [2],phenotypically active [3],phenotypically active [4],phenotypically active [5],phenotypically active [6],phenotypically active [7],phenotypically active [8],phenotypically active [9],phenotypically active [10],phenotypically active [11],phenotypically active [12],phenotypically active [13],phenotypically active [14],phenotypically active [15],phenotypically active [16],lowest phenotypically active concentration [17] [µM],lowest phenotypically active concentration [18] [µM],lowest phenotypically active concentration [19] [µM],lowest phenotypically active concentration [20] [µM]
CC[C@@H](CO)NC(=O)[C@@H]1C=C2c3cccc4c3c(cn4C)C[C@H]2N(C)C1 [methysergide],9,0 (inactive),0 (inactive),1 (active),0 (inactive),0 (inactive),0 (inactive),0 (inactive),0 (inactive),0 (inactive),0 (inactive),0 (inactive),0 (inactive),0 (inactive),0 (inactive),0 (inactive),–,–,–,–
COc1cc([C@@H]2c3cc4c(cc3[C@H](O)[C@H]3COC(=O)[C@H]23)OCO4)cc(OC)c1OC [Podophyllotoxin],≤ 0.3,1 (active),1 (active),1 (active),1 (active),1 (active),1 (active),1 (active),1 (active),1 (active),1 (active),1 (active),1 (active),1 (active),1 (active),1 (active),≤ 0.3,≤ 0.3,≤ 0.3,≤ 0.3
CN1C[C@H](C(=O)N[C@]2(C)O[C@@]3(O)[C@@H]4CCCN4C(=O)[C@H](Cc4ccccc4)N3C2=O)C[C@@H]2c3cccc4[nH]cc(c34)C[C@H]21.CN1C[C@H](C(=O)N[C@]2(C)O[C@@]3(O)[C@@H]4CCCN4C(=O)[C@H](Cc4ccccc4)N3C2=O)C[C@@H]2c3cccc4[nH]cc(c34)C[C@H]21 [dihydroergotamine],9,1 (active),0 (inactive),1 (active),1 (active),1 (active),1 (active),0 (inactive),1 (active),1 (active),1 (active),0 (inactive),0 (inactive),1 (active),1 (active),0 (inactive),9,9,9,9
COc1ccc(C[C@H]2NC[C@H](O)[C@H]2OC(C)=O)cc1 [Anisomycin],≤ 0.3,1 (active),1 (active),1 (active),1 (active),1 (active),1 (active),1 (active),1 (active),1 (active),1 (active),1 (active),1 (active),1 (active),1 (active),1 (active),≤ 0.3,≤ 0.3,≤ 0.3,≤ 0.3
CC(C)(N)Cc1ccccc1 [phentermine],–,0 (inactive),1 (active),0 (inactive),1 (active),0 (inactive),1 (active),0 (inactive),0 (inactive),0 (inactive),0 (inactive),0 (inactive),0 (inactive),1 (active),0 (inactive),0 (inactive),9,–,9,–
Cc1sc2c(c1C)C(c1ccc(Cl)cc1)=N[C@H](CC(=O)OC(C)(C)C)c1nnc(C)n1-2,–,0 (inactive),0 (inactive),0 (inactive),0 (inactive),0 (inactive),1 (active),1 (active),1 (active),0 (inactive),0 (inactive),0 (inactive),0 (inactive),1 (active),0 (inactive),1 (active),9,9,9,–
CCC(=O)O[C@](Cc1ccccc1)(c1ccccc1)[C@H](C)CN(C)C [propoxyphene],–,–,0 (inactive),–,0 (inactive),–,0 (inactive),0 (inactive),0 (inactive),0 (inactive),0 (inactive),0 (inactive),0 (inactive),0 (inactive),0 (inactive),0 (inactive),–,–,–,–
CN1C(=O)CN=C(c2ccccc2)c2cc(Cl)ccc21 [diazepam],–,0 (inactive),0 (inactive),0 (inactive),0 (inactive),0 (inactive),1 (active),0 (inactive),0 (inactive),0 (inactive),0 (inactive),0 (inactive),0 (inactive),0 (inactive),0 (inactive),0 (inactive),9,–,–,–
C[C@@H](CO)NC(=O)[C@@H]1C=C2c3cccc4[nH]cc(c34)C[C@H]2N(C)C1 [Ergobasine],9,0 (inactive),0 (inactive),1 (active),1 (active),0 (inactive),0 (inactive),0 (inactive),1 (active),0 (inactive),0 (inactive),0 (inactive),1 (active),1 (active),1 (active),0 (inactive),–,9,9,9
O=P1(N(CCCl)CCCl)NCCCO1 (centres undefined) [cyclophosphamide],–,–,0 (inactive),–,0 (inactive),–,0 (inactive),0 (inactive),0 (inactive),0 (inactive),0 (inactive),0 (inactive),0 (inactive),0 (inactive),0 (inactive),0 (inactive),–,–,–,–
COc1cc2c(cc1O)C[C@H]1c3c(cc(O)c(OC)c3-2)CCN1C [Boldine],9,0 (inactive),0 (inactive),1 (active),0 (inactive),1 (active),1 (active),0 (inactive),0 (inactive),0 (inactive),0 (inactive),0 (inactive),0 (inactive),1 (active),0 (inactive),0 (inactive),9,–,1,–
C[C@]12CC[C@H](O)C[C@H]1CC[C@@H]1[C@@H]2CC[C@]2(C)[C@@H](C3=CC(=O)OC3)CC[C@]12O [Digitoxigenin],–,–,1 (active),–,1 (active),–,1 (active),1 (active),1 (active),1 (active),1 (active),1 (active),1 (active),1 (active),1 (active),1 (active),≤ 0.3,≤ 0.3,1,≤ 0.3
"BrC1C(Br)C(Br)C(Br)C(Br)C1Br (centres undefined) [1,2,3,4,5,6-Hexabromocyclohexane]",–,0 (inactive),0 (inactive),0 (inactive),0 (inactive),0 (inactive),0 (inactive),0 (inactive),1 (active),0 (inactive),0 (inactive),0 (inactive),0 (inactive),0 (inactive),0 (inactive),0 (inactive),–,9,–,–
C[C@H](N)Cc1ccccc1 [dextroamphetamine],3,1 (active),0 (inactive),1 (active),–,1 (active),0 (inactive),0 (inactive),0 (inactive),–,0 (inactive),0 (inactive),0 (inactive),0 (inactive),–,0 (inactive),–,–,–,–
CN1[C@@H]2CC[C@H]1C[C@@H](OC(=O)C(CO)c1ccccc1)C2 (some centres undefined) [Atropine sulfate monohydrate],–,0 (inactive),0 (inactive),0 (inactive),–,0 (inactive),0 (inactive),0 (inactive),0 (inactive),–,0 (inactive),0 (inactive),0 (inactive),0 (inactive),–,0 (inactive),–,–,–,–
CN1C[C@H](CO)C=C2c3cccc4[nH]cc(c34)C[C@H]21 [Lysergol],–,0 (inactive),0 (inactive),0 (inactive),0 (inactive),0 (inactive),0 (inactive),0 (inactive),0 (inactive),0 (inactive),0 (inactive),0 (inactive),0 (inactive),1 (active),0 (inactive),0 (inactive),–,–,9,–
"Cc1c(C(=O)c2cccc3ccccc23)c2cccc3c2n1[C@H](CN1CCOCC1)CO3 [WIN 55,212-2 mesylate]",9,0 (inactive),0 (inactive),1 (active),0 (inactive),0 (inactive),0 (inactive),0 (inactive),1 (active),0 (inactive),0 (inactive),1 (active),1 (active),1 (active),1 (active),0 (inactive),–,9,9,9
C=C(C)[C@H]1Cc2c(ccc3c2O[C@@H]2COc4cc(OC)c(OC)cc4[C@@H]2C3=O)O1 [Rotenone],–,–,1 (active),–,1 (active),–,1 (active),1 (active),1 (active),1 (active),1 (active),1 (active),1 (active),1 (active),1 (active),1 (active),≤ 0.3,≤ 0.3,1,≤ 0.3
O=C1NC(=S)N(c2cccc(Br)c2)C(=O)/C1=C/c1ccco1,–,0 (inactive),0 (inactive),0 (inactive),0 (inactive),1 (active),0 (inactive),1 (active),1 (active),0 (inactive),1 (active),1 (active),1 (active),1 (active),1 (active),1 (active),–,9,3,9
CC(C)C[C@H]1C(=O)N2CCC[C@H]2[C@]2(O)O[C@](NC(=O)[C@@H]3C=C4c5cccc6[nH]c(Br)c(c56)C[C@H]4N(C)C3)(C(C)C)C(=O)N12 [bromocriptine],–,–,0 (inactive),–,1 (active),–,1 (active),1 (active),1 (active),1 (active),1 (active),0 (inactive),0 (inactive),1 (active),1 (active),0 (inactive),9,9,9,9
CC[C@H]1CN2CCC1C[C@H]2[C@H](O)c1ccnc2ccc(OC)cc12 (some centres undefined) [Hydroquinine hydrobromide hydrate],–,–,0 (inactive),–,0 (inactive),–,0 (inactive),0 (inactive),0 (inactive),0 (inactive),0 (inactive),0 (inactive),0 (inactive),0 (inactive),1 (active),0 (inactive),–,–,–,9
C[C@@H]1C[C@@H]([C@H](O)CC2CC(=O)NC(=O)C2)C(=O)[C@@H](C)C1 [Cycloheximide],–,–,1 (active),–,1 (active),–,1 (active),1 (active),1 (active),1 (active),1 (active),1 (active),1 (active),1 (active),1 (active),1 (active),≤ 0.3,≤ 0.3,≤ 0.3,≤ 0.3
